Results taken from PubChem BioAssay (Tox21).
Inconclusive results are not listed. Active and inactive are the calls of the source. Unless noted, the call rests on the fitted dose curve.

Columns and labels:
[1] = Nuclear factor erythroid 2-related factor 2/antioxidant responsive element (Nrf2/ARE) small molecule agonists: qHTS cell viability counter screen in human keratinocytes (AID 1919968; active means well fitted curve in the direction sought with a large enough effect in the repeat runs; an effect the other way counts as inactive or inconclusive; further: nearly all actives have a fitted effect of over 55% in size)
Outline: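 KeratinoSens cells (HaCaT keratinocytes stably carrying an ARE-luciferase reporter) were seeded at 1,500 cells/well and rested 5 h at 37 C/5% CO2. They were then exposed to compounds in DMSO for 23 h. Viability was read by CellTiter-Fluor fluorescence after 1 h.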

[2] = Nuclear factor erythroid 2-related factor 2/antioxidant responsive element (Nrf2/ARE) small molecule agonists: luciferase reporter gene qHTS assay in human keratinocytes (AID 1919969); further: nearly all actives have a fitted effect of over 35% in size
[3] = biological target: Gonadotropin-releasing hormone receptor (Homo sapiens) (UniProt P30968); assay: Human gonadotropin-releasing hormone receptor (GnRHR) small molecule agonists, calcium flux assay in GnRHR-HEK293 cells (AID 1920063); further: nearly all actives have a fitted effect of over 35% in size
Outline: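 HEK293 cells stably expressing human GnRHR were plated 18 h at 37 °C, loaded with calcium dye 1 h at 37 °C, then given compound in agonist mode; fluorescence (Ex/Em 480/540) read kinetically for 3 min at 1 s intervals.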

[4] = biological target: KiSS-1 receptor (Homo sapiens) (UniProt Q969F8); assay: Human kisspeptin (KISS1R) small molecule agonists, calcium flux assay in KISS1R-HEK293 cells (AID 1920064; active means well fitted curve in the direction sought with a large enough effect in the repeat runs; an effect the other way counts as inactive or inconclusive)
Outline: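 HEK293 cells stably expressing human KISS1R were plated 18 h at 37 °C, loaded with calcium dye for 1 h at 37 °C, then given compound by pin tool. Fluorescence (Ex/Em 480/540) was read kinetically for 3 min.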

[5] = G protein-coupled receptor (GPCR) small molecule agonists, calcium flux assay: HEK293 wild type cell line counter screen (AID 1920065)
Outline: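 Cells were plated and cultured 18 h at 37 C/5% CO2, then loaded with calcium dye for 1 h at 37 C. Compounds in DMSO were pin-transferred in agonist mode, and fluorescence (Ex/Em 480/540) was read kinetically for 3 min at 1 s intervals.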

[6] = p53 small molecule agonists, cell-based qHTS assay with human liver microsomes (AID 1963577);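 further: p53 response element beta-lactamase reporter cells with liver microsomes plus NADPH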
Outline: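 With metabolic activation: human liver microsomes (0.5 mg/mL final) plus NADPH (0.5 mg/mL final) added alongside compounds to p53RE-bla cells; 16 h 37 C exposure; beta-lactamase read by LiveBLAzer fluorescence.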

[7] = p53 small molecule agonists, cell-based qHTS assay with rat liver microsomes (AID 1963578)
Outline: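 Metabolic activation by rat liver microsomes and NADPH, each 0.5 mg/mL final, added right after compounds to p53RE-bla reporter cells (4,000/well, plated 5 h earlier). 16 h at 37 C, then LiveBLAzer substrate for 2 h at room temperature in the dark; fluorescence read-out.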

[8] = p53 small molecule agonists, cell-based qHTS assay with human liver microsomes: qHTS cell viability counter screen (AID 1963579); further: nearly all actives have a fitted effect of over 45% in size
Outline: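 Metabolic activation used human liver microsomes and NADPH, both 0.5 mg/mL final, over 16 hours at 37 C on p53RE-bla cells (4,000/well). Cytotoxicity measured by CellTiter-Glo luminescence, 30 min at room temperature.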

[9] = p53 small molecule agonists, cell-based qHTS assay with rat liver microsomes: qHTS cell viability counter screen (AID 1963580); further: nearly all actives have a fitted effect of over 45% in size
Outline: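 HCT-116 p53RE-bla, 4,000 cells/well, 5 h pre-incubation; cpd + rat liver microsomes 0.5 mg/mL + NADPH 0.5 mg/mL (final); 16 h, 37 C; CellTiter-Glo, 30 min RT; luminescence.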

[10] = p53 small molecule agonists, cell-based qHTS assay: qHTS cell viability counter screen (AID 1963581); further: nearly all actives have a fitted effect of over 45% in size
Outline: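 p53RE-bla HCT-116 cells were exposed to compounds for 16 h at 37 C; after the beta-lactamase FRET read in the same wells, CellTiter-Glo was added and luminescence (intracellular ATP) read after 30 min at room temperature.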

[11] = p53 small molecule agonists, cell-based qHTS assay (AID 1963582; active means well fitted activation curve with a large enough effect in the signal ratio in the repeat runs, not every such curve was filed as active; the % refers to the signal ratio)
Outline: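 p53RE-bla beta-lactamase reporter cells rested 5 h at 37 C/5% CO2, then received compounds in DMSO by pin transfer and were incubated 16 h at 37 C. LiveBLAzer B/G FRET substrate was loaded for 2 h at room temperature before fluorescence reading.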

[12] = biological target: 5-hydroxytryptamine receptor 2A (Homo sapiens) (UniProt P28223); assay: 5-hydroxytryptamine receptor 2A (HTR2A) small molecule antagonists, cell-based qHTS assay (AID 1963586); further: nearly all actives have a fitted effect of over 45% in size
Outline: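 Antagonist-mode intracellular calcium assay: DOI (4 nM) added after 5 min compound pre-incubation at room temperature to dye-loaded HTR2A-CHO cells. Fluorescence followed for 3 min, sampled every second.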

[13] = biological target: 5-hydroxytryptamine receptor 2A (Homo sapiens) (UniProt P28223); assay: 5-hydroxytryptamine receptor 2A (HTR2A) small molecule agonists, cell-based qHTS assay (AID 1963587); further: nearly all actives have a fitted effect of over 30% in size
Outline: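 Kinetic calcium-flux fluorescence (2 min, 1 sec intervals) after compound addition in agonist mode. HTR2A-CHO cells were cultured 18 h, then dye-loaded 1 h at 37 C.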

[14] = cAMP Responsive Elements (CRE) small molecule agonists, cell-based qHTS assay (AID 1963590)
Outline: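 CRE-bla HEK 293T cells in DMEM with 10% dialyzed FBS, NEAA, pyruvate and 25 mM HEPES were plated 18 h at 37 C/5% CO2, then exposed to compounds in DMSO for 3 h before LiveBLAzer B/G FRET substrate addition.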

[15] = cAMP Responsive Elements (CRE) small molecule antagonists, cell-based qHTS assay (AID 1963591; active means well fitted inhibition curve with a large enough effect in the signal ratio in the repeat runs, not every such curve was filed as active; the % refers to the signal ratio)
Outline: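 CRE-bla HEK293T cells were plated 18 h at 37 °C/5% CO2, pinned with compound in DMSO, then stimulated with NKH477 at 0.25 uM final for 3 h. LiveBLAzer B/G FRET substrate was added and plates incubated 2 h at room temperature.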

[16] = biological target: Beta-2 adrenergic receptor (Homo sapiens) (UniProt P07550); assay: Adrenergic beta2 receptor (ADRB2) small molecule antagonists, cell-based qHTS assay (AID 1963592); further: series mostly up to about 92 µM; nearly all actives have a fitted effect of over 50% in size
Outline: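 Cells (CHO, stable ADRB2 overexpression) incubated 18-20hr at 37C; compounds added from DMSO; agonist mix (1nM isoproterenol, 100uM IBMX, 25uM Ro-20-1724) added; 0.5hr RT; d2-cAMP and anti-cAMP-cryptate added; 1hr RT; 665/615 nm read.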

[17] = biological target: Beta-2 adrenergic receptor (Homo sapiens) (UniProt P07550); assay: Adrenergic beta2 receptor (ADRB2) small molecule agonists, cell-based qHTS assay (AID 1963593);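 further: CHO cells stably overexpressing human ADRB2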
Outline: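 CHO cells stably over-expressing ADRB2 were plated overnight at 37C, then dosed with compounds plus a stimulation mix containing 100uM IBMX and 25uM Ro-20-1724 for 0.5hr at room temperature. cAMP was measured by HTRF competition, 1hr.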

[18] = biological target: D(2) dopamine receptor (Homo sapiens) (UniProt P14416); assay: Dopamine D2 receptor (DRD2) small molecule agonists, cell-based qHTS assay (AID 1963594); further: nearly all actives have a fitted effect of over 35% in size
Outline: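 cAMP accumulation in DRD2-HEK293 cells measured by HTRF after 1 h detection; compounds added 10 min before NKH477 (200nM […]) forskolin-analogue stimulation, 30 min at room temperature, with Ro20-1724 present at 0.1 mM final.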

[19] = biological target: D(2) dopamine receptor (Homo sapiens) (UniProt P14416); assay: Dopamine D2 receptor (DRD2) small molecule antagonists, cell-based qHTS assay (AID 1963595; active means well fitted inhibition curve with a large enough effect in the signal ratio in the repeat runs, with a control signal flat; the % refers to the signal ratio)
Outline: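 Antagonism was scored as restored cAMP in HEK293-DRD2 cells. These cells were stimulated with 200 nM NKH477 and 12 nM quinpirole for 30 min at room temperature, in the presence of 0.1 mM Ro20-1724.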

[20] = biological target: Muscarinic acetylcholine receptor M1 (Homo sapiens) (UniProt P11229); assay: Cholinergic receptor muscarinic 1 (CHRM1) small molecule antagonists, cell-based qHTS assay (AID 1963588); further: nearly all actives have a fitted effect of over 40% in size
Outline: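 CHRM1-CHO calcium-flux assay, antagonist mode. Cells were seeded 18 h, dye-loaded 1 h at 37 C and given compound for 5 min at RT, then acetylcholine was added at 50nM. FDSS fluorescence was read 3 min; 15 concentrations, three runs.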

Measured: Potency

Chain of Gonadotropin-releasing hormone receptor (Homo sapiens) (P30968 whole entry, looked up): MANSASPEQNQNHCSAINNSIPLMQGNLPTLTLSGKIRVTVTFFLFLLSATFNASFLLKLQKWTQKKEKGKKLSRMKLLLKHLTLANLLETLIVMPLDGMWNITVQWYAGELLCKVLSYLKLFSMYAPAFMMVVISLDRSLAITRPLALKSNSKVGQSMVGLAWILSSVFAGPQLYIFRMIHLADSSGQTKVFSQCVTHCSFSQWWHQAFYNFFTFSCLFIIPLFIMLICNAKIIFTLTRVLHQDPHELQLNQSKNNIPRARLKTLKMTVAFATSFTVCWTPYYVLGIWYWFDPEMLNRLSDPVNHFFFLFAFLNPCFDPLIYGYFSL
Chain of Muscarinic acetylcholine receptor M1 (Homo sapiens) (P11229 whole entry, looked up): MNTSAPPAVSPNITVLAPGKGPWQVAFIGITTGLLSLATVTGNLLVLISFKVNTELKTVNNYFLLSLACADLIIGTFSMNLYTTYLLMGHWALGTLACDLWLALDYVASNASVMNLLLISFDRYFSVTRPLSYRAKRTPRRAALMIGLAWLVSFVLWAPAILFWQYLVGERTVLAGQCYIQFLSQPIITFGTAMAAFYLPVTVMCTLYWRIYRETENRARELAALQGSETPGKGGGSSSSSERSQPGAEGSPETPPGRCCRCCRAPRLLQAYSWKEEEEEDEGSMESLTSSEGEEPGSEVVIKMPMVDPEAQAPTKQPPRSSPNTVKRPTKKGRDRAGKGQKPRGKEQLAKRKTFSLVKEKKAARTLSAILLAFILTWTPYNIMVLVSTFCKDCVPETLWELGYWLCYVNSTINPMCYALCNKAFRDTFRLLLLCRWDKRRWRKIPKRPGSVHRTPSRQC
Chain of 5-hydroxytryptamine receptor 2A (Homo sapiens) (P28223 whole entry, looked up): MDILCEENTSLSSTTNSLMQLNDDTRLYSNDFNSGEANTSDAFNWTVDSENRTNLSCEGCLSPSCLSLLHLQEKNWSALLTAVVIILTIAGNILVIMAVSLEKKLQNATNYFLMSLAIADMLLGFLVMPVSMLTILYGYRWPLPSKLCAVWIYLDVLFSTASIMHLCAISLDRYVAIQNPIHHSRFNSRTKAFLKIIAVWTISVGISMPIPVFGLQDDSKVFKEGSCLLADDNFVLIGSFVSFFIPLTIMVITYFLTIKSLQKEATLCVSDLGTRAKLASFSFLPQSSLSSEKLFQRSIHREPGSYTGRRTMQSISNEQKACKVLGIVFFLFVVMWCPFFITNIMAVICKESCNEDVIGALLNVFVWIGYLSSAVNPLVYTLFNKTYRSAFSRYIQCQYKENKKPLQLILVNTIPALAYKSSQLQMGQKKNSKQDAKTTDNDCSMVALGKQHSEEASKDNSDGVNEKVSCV
Chain of D(2) dopamine receptor (Homo sapiens) (P14416 whole entry, looked up): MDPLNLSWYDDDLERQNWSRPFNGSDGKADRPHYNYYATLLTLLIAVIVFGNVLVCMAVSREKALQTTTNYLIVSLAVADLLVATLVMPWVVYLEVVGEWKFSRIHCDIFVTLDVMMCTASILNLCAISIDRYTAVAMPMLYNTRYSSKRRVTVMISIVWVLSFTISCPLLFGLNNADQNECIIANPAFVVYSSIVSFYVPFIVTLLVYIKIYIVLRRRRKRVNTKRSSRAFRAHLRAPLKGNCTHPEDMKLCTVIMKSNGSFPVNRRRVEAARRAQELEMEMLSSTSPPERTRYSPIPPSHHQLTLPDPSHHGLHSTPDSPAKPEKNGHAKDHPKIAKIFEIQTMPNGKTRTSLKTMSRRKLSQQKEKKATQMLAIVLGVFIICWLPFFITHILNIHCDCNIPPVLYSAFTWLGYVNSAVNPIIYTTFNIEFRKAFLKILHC
Chain of Beta-2 adrenergic receptor (Homo sapiens) (P07550 whole entry, looked up): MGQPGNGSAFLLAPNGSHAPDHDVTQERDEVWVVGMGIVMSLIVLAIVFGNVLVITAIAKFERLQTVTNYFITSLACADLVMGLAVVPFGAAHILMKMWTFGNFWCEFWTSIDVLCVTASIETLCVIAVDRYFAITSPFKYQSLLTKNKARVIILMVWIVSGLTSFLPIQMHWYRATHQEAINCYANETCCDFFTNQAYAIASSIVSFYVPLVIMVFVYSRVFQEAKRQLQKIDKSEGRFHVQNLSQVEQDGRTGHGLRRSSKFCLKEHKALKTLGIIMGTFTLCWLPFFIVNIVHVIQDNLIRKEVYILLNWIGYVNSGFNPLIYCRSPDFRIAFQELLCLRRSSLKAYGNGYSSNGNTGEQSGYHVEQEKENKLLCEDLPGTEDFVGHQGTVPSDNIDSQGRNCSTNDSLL
Chain of KiSS-1 receptor (Homo sapiens) (Q969F8 whole entry, looked up): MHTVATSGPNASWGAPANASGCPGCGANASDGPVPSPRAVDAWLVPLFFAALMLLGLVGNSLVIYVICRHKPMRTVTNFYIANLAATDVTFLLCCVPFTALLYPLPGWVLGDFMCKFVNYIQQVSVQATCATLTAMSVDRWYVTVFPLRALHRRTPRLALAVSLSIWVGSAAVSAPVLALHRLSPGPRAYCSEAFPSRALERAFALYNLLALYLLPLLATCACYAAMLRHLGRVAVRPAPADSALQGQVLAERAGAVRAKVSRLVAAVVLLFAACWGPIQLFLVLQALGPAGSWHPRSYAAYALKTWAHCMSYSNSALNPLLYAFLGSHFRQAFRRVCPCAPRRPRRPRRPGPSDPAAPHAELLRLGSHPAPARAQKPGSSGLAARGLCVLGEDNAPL

CCCC(C)CCC(C)=O (stereo unspecified)
not listed: [20]
inactive: all other assays above

O=C(O)c1cccc(Cl)c1Cl
not listed: [19] | [20]
inactive: all other assays above

COc1nc(N)nc2nc[nH]c12
not listed: [20]
inactive: all other assays above

CC(=O)c1cc2ccccc2s1
not listed: [18] | [20]
inactive: all other assays above

CC(=O)/C=C/c1ccco1
not listed: [17] | [20]
inactive: all other assays above

CCC(C)C1CCCCC1=O (stereo unspecified)
not listed: [17] | [20]
inactive: all other assays above

O=C[C@H](O)[C@H](O)[C@H](O)CO
not listed: [15]
inactive: all other assays above

Nc1cc(C(Cl)=C(Cl)Cl)c(S(N)(=O)=O)cc1S(N)(=O)=O
not listed: [17] | [20]
inactive: all other assays above

Cc1cc(N)n(-c2ccccc2)n1
not listed: [17] | [20]
inactive: all other assays above

CCC/C=C/CO
not listed: [13] | [16]
inactive: all other assays above

COCC(O)CO (stereo unspecified)
not listed: [16] | [20]
inactive: all other assays above

COc1cc(/C=C/C(N)=O)cc(OC)c1OC
not listed: [13] | [14] | [17]
inactive: all other assays above

CCCCOC(=O)[C@H](C)O
not listed: [13]
inactive: all other assays above

CC(=O)C1(C)CC2=C(CCCC2(C)C)CC1C (stereo unspecified)
not listed: [13] | [20]
inactive: all other assays above

CCCOC(C)=O
not listed: [13]
inactive: all other assays above

O=P(O)(OCc1ccccc1)OCc1ccccc1
not listed: [13] | [17]
inactive: all other assays above

CC(O)C(C)O (stereo unspecified)
not listed: [16] | [20]
inactive: all other assays above

Cc1ccc(-c2ccccc2C#N)cc1
not listed: [14] | [17] | [18] | [20]
inactive: all other assays above
